This is part of a sample that, as a whole, favours compounds with a hit. Of some 79,000 tested, about 15% had one in any assay. Activity calls are given as the source filed them. Cut-off read from the data, not from the text of the source: active = growth inhibition above about 70%; inactive = the rest.
experiment: NCI Yeast Anticancer Drug Screen. Data for the mlh1 rad18 strain (AID 175); conditions: S. cerevisiae mlh1 rad18 strain growth inhibition; at 50.0 µM; stronger effect = higher value
In short: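 Test agents were incubated with a yeast strain of defined genotype (DNA damage repair defect). Inhibition of growth was derived by comparison with vehicle-exposed cultures.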

Row | SMILES | growth inhibition
1 | O=S(=O)(CS(=O)(=O)c1ccccc1Br)c1ccccc1Br | 6.95% (inactive)
2 | c1ccc2c(c1)C1CC3N=NC1C23 (stereo not given) | -3.95% (inactive)
3 | O=C1C(=O)N(CN2CCCCC2)c2ccccc21 | 17.9% (inactive)
4 | CCCCOc1ccccc1C(=O)OC | 18.5% (inactive)
5 | CC(=O)NCCc1ccc(OC(C)=O)c(OC(C)=O)c1 | 16.1% (inactive)
6 | CC(NC(=O)C(Cc1ccccc1)NC(=O)OCc1ccccc1)C(=O)NC1C(CO)OC(n2cnc3c(N)ncnc32)C1O (stereo not given) | 16.5% (inactive)
7 | Cc1cc(C(C)(C)CC(=O)O)cc(C)c1C | 56.3% (inactive)
8 | CC(=O)NC(CCCN)C(=O)NCc1ccccc1 (stereo not given) | -22.6% (inactive)
9 | CCCCCCCCCC(=O)OCCCC(CCCOC(=O)CCCCCCCCC)OC(=O)CCCCCCCCC | -26.6% (inactive)
10 | Cc1ccc(Nc2nnc(-c3ccc4c(c3)OCO4)o2)c(C)c1 | 14.8% (inactive)
11 | C(=C\C[P+](c1ccccc1)(c1ccccc1)c1ccccc1)/C[P+](c1ccccc1)(c1ccccc1)c1ccccc1 | 27.9% (inactive)
12 | CCCCn1c2nc3ccccc3c-2nc2cc(OC)c(OC)cc21 | 35.1% (inactive)
13 | CCOc1ccc(NC(=O)Nc2cccc(Cl)c2C)cc1 | -20.6% (inactive)
14 | Ic1ccc(Nc2ncnc3sc4c(c23)CCCC4)cc1 | -7.65% (inactive)
15 | CC(=O)Oc1cccc(CN2CCc3ccccc3C2)c1 | -24.1% (inactive)
16 | CN(C)c1ccc(C=C(C(=O)O)C(=O)O)cc1 | 15.5% (inactive)
17 | COc1ccc(OC)c(NC(=O)Nc2cc(Cl)ccc2C)c1 | 4.8% (inactive)
18 | COC1OC(C)CC(O)C1O (stereo not given) | -37.8% (inactive)
19 | COCCNC(c1ccccc1)C(O)c1ccccc1 (stereo not given) | -7.85% (inactive)
20 | C[N+](C)(C)/N=C/c1ccc(O)c(O)c1 | -13.8% (inactive)

Row | SMILES | growth inhibition
21 | COc1cc(C(C)O)c[n+](Cc2ccccc2)c1 (stereo not given) | -18.9% (inactive)
22 | COc1ccc(NC(=O)CC(=O)n2nc(-c3ccccc3)c(N=Nc3ccccc3C)c2-c2ccccc2)cc1 | 6.65% (inactive)
23 | COC1OCC(NC(=O)CNC(=O)CCCCCCCCCCCCC(C)C)C(O)C1O (stereo not given) | 18.6% (inactive)
24 | O=S1(=O)C2CCC(C2)C1Cl (stereo not given) | 4.2% (inactive)
25 | NC(N)=NNC(=S)S | 12.8% (inactive)
26 | COC(=O)C(=[N+]=[N-])C(=O)c1cccc([N+](=O)[O-])c1 | 12.2% (inactive)
27 | Clc1ccc2oc(N3CCOCC3)nc2c1 | 4.1% (inactive)
28 | O.[Cl][Pt].[NH-]CC[S-] | -2% (inactive)
29 | CCC(/C=C\C(C)C1CCC2C3CC=C4CC(OC)CCC4(C)C3CCC12C)C(C)C (stereo not given) | 9.05% (inactive)
30 | ClC[P+](c1ccccc1)(c1ccccc1)c1ccccc1 | 33.4% (inactive)
31 | CCCCCCCCCCN=C(N)CSSCC(N)=NCCCCCCCCCC | 97.4% (active)
32 | COc1ccc(OC)c2cc3c(cc12)C(=O)C(C)=C(C)C3=O | 7.7% (inactive)
33 | CCCCCOCC(O)CNCCNCC(O)COCCCCC (stereo not given) | 0% (inactive)
34 | CC[n+]1c(C)sc2cc(Cl)c(-c3ccccc3)cc21 | 34.1% (inactive)
35 | C=CCC[P+](c1ccccc1)(c1ccccc1)c1ccccc1 | 8.75% (inactive)
36 | Nc1nnc2nc(C(C(=O)/C=C\c3cccc(O)c3)c3nc4nnc(N)n4[nH]c3=O)c(=O)[nH]n12 | 19.7% (inactive)
37 | C/C(=N\[N+](C)(C)C)c1ccc2ccccc2c1 | -9.6% (inactive)
38 | C=CCCC(C)(C(=O)OCC)C(=O)OCC | -11% (inactive)
39 | O=C(/C=C/C=C/c1ccccc1)CCc1ccccc1 | -29.4% (inactive)
40 | C[C@H]1C[C@H]2[C@@H]3CC[C@@]4(OCC4=O)[C@@]3(C)C[C@H](O)[C@]2(F)[C@@]2(C)C=CC(=O)C=C12 | 0.35% (inactive)
